MITF inh: inhibitors of human MITF | AID 1259374 | actives 0.91% (n = 650,000) | O75030 | inhibition, % at 2.6 µM | AlphaScreen MITF homodimerization, bead proximity signal; in the data active means inhibition above about 50%;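 further: 0% = vehicle wells with protein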
TEAD-YAP block: TEAD-YAP interaction inhibition | HEK-TIYL cells, TEAD-Gal4/YAP UAS-luciferase luminescence | AID 1259422 | actives 1.4% (n = 640,000) | inhibition, % at 9.12 µM; in the data active means inhibition above about 32%;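 further: 0% = median of test compound wells and 100% = reference inhibitor wells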
GPR151 ag: activates the human receptor GPR151 | PathHunter beta-arrestin GPR151 cells, luminescence | actives 1% (n = 650,000) | activation, % at 11.2 µM; in the data active means activation above about 4.9%;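 further: 0% = median of compound wells and 100% = cells with positive control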
FBW7 activator: activators of human E3 ligase FBW7; Q969H0; AlphaScreen FBW7–phospho-cyclin E peptide binding, activator screen; normalized activity (activation), % at 26.1 µM; actives 0.13% (n = 650,000); AID 1259310; in the data active means normalized activity above about 1.9%;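 further: purified mutant Fbw7 with reduced substrate affinity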
GPR151 confirm: human GPR151 activation, confirmation screen | shares compounds with GPR151 ag | GPR151 PathHunter beta-arrestin cells, luminescence, 90 min; % of EA-reagent control over plate median | activation, % at 11.2 µM | 6,700 tested, under 10 active;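 active means mean percent activation across replicates above the confirmation screen cutoff of 4.91%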
GPR119 ag: activates human GPR119 in a GPR151 counter-screen; GPR119 PathHunter beta-arrestin cells, luminescence, 90 min; 0 = compound-well median, 100 = enzyme-acceptor control; actives 0.3% (n = 6,700); shares compounds with GPR151 ag; AID 1508611; activation, % at 11.2 µM;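 active means mean percent activation in the counterscreen above 29.09%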;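 further: counterscreen on off-target GPR119 to flag nonselective hits from the GPR151 activator screen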
Target sequence (Q8TDV5 whole entry, looked up): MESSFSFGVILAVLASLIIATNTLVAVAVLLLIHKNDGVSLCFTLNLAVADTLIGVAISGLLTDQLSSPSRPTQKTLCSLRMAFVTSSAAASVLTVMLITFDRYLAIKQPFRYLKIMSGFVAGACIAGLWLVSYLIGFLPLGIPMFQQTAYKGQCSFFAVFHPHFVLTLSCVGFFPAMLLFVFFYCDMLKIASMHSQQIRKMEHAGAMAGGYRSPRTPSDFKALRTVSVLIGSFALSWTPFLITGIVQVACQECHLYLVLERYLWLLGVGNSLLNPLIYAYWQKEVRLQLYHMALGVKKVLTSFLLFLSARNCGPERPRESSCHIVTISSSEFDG
Numbers without * were called inactive; x = no result shown; ! = not active in a repeat. Rows were chosen to be rich in hits. Some 3.4% of all compounds tested hit in one or more screens of this group.

SMILES	MITF inh	TEAD-YAP block	GPR151 ag	FBW7 activator	GPR151 confirm	GPR119 ag
O=C(CSc1nc2ccccc2[nH]1)Nc1cc(Cl)ccc1Cl	13	2	11*	0	0	-7
Cc1cc(=O)[nH]c(N/N=C/c2cc(Br)cc(Br)c2O)n1	6	4	0	0	x	x
CCc1ccc(N2C(=O)NC(=O)/C(=C\c3cc(C)n(-c4cccnc4)c3C)C2=O)cc1	-17	5	-2	0	x	x
COCCn1c(SCc2ccc(F)cc2)nc2c([nH]c3ccccc32)c1=O	5	-8	1	0	x	x
CCOC(=O)C(C#N)=C(c1ccccc1)c1ccccc1	-8	5	0	0	x	x
CCOCCOC(=O)C1=C(C)NC2=C(C(=O)CCC2)C1c1ccc(F)c(F)c1 (stereo not given)	6	7	12*!	0	1	17
CCOC(=O)c1c(N)sc(C(=O)Nc2ccccc2C(F)(F)F)c1C	6	14	3	0	x	x
CCNC(=O)C(=O)NCc1cccs1	5	1	4.9*	0	1	1
CCCCSc1nnc2c(n1)OC(c1ccccc1OCC(=O)OCC)Nc1ccccc1-2 (stereo not given)	-5	-23	5.1*	0	0	4
CC(C)N(CCNc1cc(-c2ccc3c(ccn3C)c2)nc(N)n1)C(C)C	-55	5	-1	0	x	x
Cc1cccnc1CCNC(=O)c1cc(COc2ccc3ncccc3c2)on1	18	26	1	0	x	x
Cc1ccc(-c2cc(C(F)(F)F)n3ncc(C(=O)NCc4cn(C)nc4C)c3n2)cc1	15	0	0	0	x	x
COc1ccc(-c2[nH]ncc2CN[C@@H]2C[C@@H](C(=O)NC(C)C)N(Cc3ccccc3)C2)cc1	8	-1	5.7*	0	0	-4
CCCc1nc2nc(C)c(NS(=O)(=O)c3ccc(F)c(C)c3)c(=O)n2[nH]1	-10	-9	1	0	x	x
COc1cccc(Cn2c(=O)n(CCCCC(=O)NC3CCCCC3)c(=O)c3ccccc32)c1	-15	1	-1	0	x	x
CCOC(=O)CC(=O)N1CCc2nc(-c3cccnc3)nc(N3CCCCCC3)c2C1	9	-9	7.1*	0	-1	-11
O=C(Nc1ccc(F)cc1)C(c1ccc(F)cc1)N(C(=O)c1cnccn1)c1ccccc1 (stereo not given)	1	9	0	0	x	x
O=C(NCCCO)c1cccc([N+](=O)[O-])c1	1	-1	5.1*	0	0	6
CCCN(CCC)S(=O)(=O)c1ccc(NC(=O)CCc2ccccc2)cc1	-3	11	7.6*	0	0	-7
NC(=O)c1c(NC(=O)Cn2nnc(-c3ccccc3Cl)n2)sc2c1CCCC2	6	14	6.4*	0	0	-4
COc1ccc(CNc2nc3nc(C)c(C)c(=O)n3[nH]2)cc1	-12	-11	5.5*	0	1	17
O=C(COC(=O)C1CCC(=O)N1)Nc1nc2ccccc2s1 (stereo not given)	7	-4	6.0*	0	0	-1
CC(=O)Nc1nnc(COc2ccc(Br)cc2)s1	12	-18	7.9*	0	0	-6
Cn1c(=O)c2c(ncn2Cc2ccc(C#N)cc2)n(C)c1=O	5	-3	0	0	x	x
COCCO[C@H]1[C@H](NC(=O)C(C)C)c2ccccc2C12CCN(C(=O)CCC(C)C)CC2	21	4	5.2*	0	0	8
SMILES	MITF inh	TEAD-YAP block	GPR151 ag	FBW7 activator	GPR151 confirm	GPR119 ag
COCCNC(=O)/C(C#N)=C/C1=C(N2CCOCC2)C(=C\c2ccccc2)/CC1	9	9	2	-1	x	x
CCC(C)NC(=O)CN(Cc1ccccc1)S(=O)(=O)c1ccc(OC)cc1 (stereo not given)	5	-2	1	0	x	x
COc1cc(OC)c(C(=O)Nc2nc3ccccc3[nH]2)cc1OC	1	-49	-1	0	x	x
CCC(CC)C(=O)Nc1c2c(nn1-c1ccc(OC)cc1)CS(=O)(=O)C2	-4	-2	7.4*	0	-1	8
COC(=O)[C@@H]1CC[C@H](C)[C@@H](c2ccc(C)cc2)N1C(=O)c1ccc(/C=N/OC[C@@H](O)[C@H]2O[C@@H]3OC(C)(C)O[C@@H]3[C@H]2O)cc1	-3	x	6.7*	0	1	11
O=C1N=C(N2CCCC2C(=O)O)S/C1=C\c1ccco1 (stereo not given)	4	7	11*	0	-2	-5
O=C(Cc1ccccc1)Nc1cc(C(=O)O)cc(C(=O)O)c1	-17	3	-1	0	x	x
CCc1ccccc1NS(=O)(=O)c1ccc2oc(=O)ccc2c1	8	8	13*	0	0	7
O=C(CC1(c2ccccc2)CC(=O)N(Cc2cccnc2)C1=O)N1CC[C@@H]2CCCC[C@H]2C1 (stereo not given in full)	3	-4	9.5*	0	-1	-2
CCCCc1ccc(C2=N/C(=C\c3ccccc3)C(=O)O2)cc1	1	-2	6.4*	0	0	-10
CN1C(=O)CC(Nc2ccc(N(C)C)cc2)C1=O (stereo not given)	29	9	7.3*	0	0	8
CC(C)c1ccc(N2C(=O)NC(=O)/C(=C/c3ccccc3O)C2=O)cc1	14	10	12*	0	0	-1
Cc1cccc(NC(=O)CN(c2ccc(Br)c(C)c2)S(C)(=O)=O)c1	11	3	10*	0	0	-4
COc1ccc(NC(=O)CSc2nnc3c(n2)[nH]c2ccc(F)cc23)c([N+](=O)[O-])c1	6	-7	1	0	x	x
COc1ccc(CN2CCN(Cc3ccccc3[N+](=O)[O-])CC2)c(OC)c1OC	23	4	-1	0	x	x
O=C(OCN1C(=O)c2ccccc2C1=O)C1CCCCC1	10	5	6.1*	0	-1	-7
CN1C(=O)/C(=C/c2ccco2)SC1=S	14	1	2	0	x	x
COc1ccc(OC)c(/C=C/c2[nH]c(=O)[nH]c(=O)c2[N+](=O)[O-])c1	3	-1	2	0	x	x
COc1ccc(Cc2nnc(N/N=C/c3cccs3)[nH]c2=O)cc1OC	-9	4	-1	-1	x	x
COc1ccc([N+](=O)[O-])cc1NC(=O)COC(=O)CC(c1ccccc1)c1ccccc1	4	-8	5.2*	0	0	-4
Cc1cccn2c(CNCCC3CCCN3C)c(C(=O)N3CCOCC3)nc12 (stereo not given)	2	1	-3	0	x	x
Cc1cc(C)n(-c2cc(N3CCN(C(=O)Nc4ccc(F)c(Cl)c4)CC3)ncn2)n1	-5	-5	1	0	x	x
CCOC(=O)N1CCC(NC(=O)c2ccc(N3CC4CC(C3)c3cccc(=O)n3C4)c(NC(=O)c3ccncc3)c2)CC1 (stereo not given)	-2	-5	4.9*	0	-1	-12
COc1ccc(C(=O)NC(=S)Nc2cccc(OC)c2)cc1	-16	-56	0	0	x	x
C=CCc1ccc(OCCNC)c(OC)c1	38	2	3	0	x	x
CCC(C)c1ccc(NC(=O)c2oc3ccccc3c2C)cc1 (stereo not given)	11	-2	0	2	x	x

Screens: PubChem BioAssay, The Scripps Research Institute Molecular Screening Center
